Bioassay records: PubChem, Broad Institute
miR122 inh – miR-122 suppressors via Renilla sensor increase, primary screen, cell-based, Huh7 psiCHECK-miR122, Renilla luciferase, single point | 48 h | activation, % at 12.5 µM | 340,000 tested, 0.14% active | AID 623901, 2012;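 active = mean activation of 30% or more, with every replicate also reaching 30%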;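 also: 0% = median of neutral control wells and 100% = median of positive control wells; higher luciferase signal means stronger suppression of miR-122 activity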
Numbers without * were called inactive. Shown is part of a subset that was picked to be rich in hits.

SMILES	miR122 inh
Cc1ccc(-c2cnc3c(c2)C(=O)N([C@H](C)CO)C[C@H](C)[C@@H](CN(C)C(=O)Cc2ccncc2)O3)cc1	-3.2
C[C@@H]1CN([C@H](C)CO)S(=O)(=O)c2ccc(C#Cc3ccncc3)cc2O[C@@H]1CN(C)C(=O)c1ccncc1	15.4
C[C@@H]1CN([C@@H](C)CO)C(=O)c2cc(-c3cccc(F)c3)cnc2O[C@@H]1CN(C)Cc1ccncc1	1.1
CO[C@@H]1CN(C)C(=O)c2ccc(NS(=O)(=O)c3cccc(C)c3)cc2OC[C@@H](C)N(C(=O)Cc2cccnc2)C[C@H]1C	-1.1
C[C@H]1CN([C@@H](C)CO)S(=O)(=O)c2ccc(-c3ccc(C#N)cc3)cc2O[C@H]1CN(C)C(=O)C1CC1	-10.7
CCOc1ccc(-c2nnc(SCC(=O)Nc3ccc4c(c3)c3ccccc3n4CC)n2N)cc1	53.6*
C[C@@H]1CN([C@H](C)CO)C(=O)c2cc(C#Cc3ccc(F)cc3)cnc2O[C@@H]1CN(C)Cc1ccccn1	-2.3
C[C@@H]1CN([C@@H](C)CO)S(=O)(=O)c2ccc(-c3cccnc3)cc2O[C@H]1CN(C)Cc1ccccn1	2.8
C[C@@H]1CN([C@@H](C)CO)C(=O)c2cc(Br)cnc2O[C@H]1CN(C)Cc1cccc(F)c1	3.5
CC(C)C#Cc1cnc2c(c1)C(=O)N([C@H](C)CO)C[C@H](C)[C@H](CN(C)C(=O)CC1CC1)O2	-1.7
COCC(=O)N(C)C[C@@H]1Oc2cc(-c3cccc(F)c3)ccc2S(=O)(=O)N([C@@H](C)CO)C[C@H]1C	-2.2
CC(C)C#Cc1ccc2c(c1)O[C@@H](CN(C)CC1CCCC1)[C@H](C)CN([C@@H](C)CO)S2(=O)=O	-6.7
C[C@H](O)C#Cc1ccc2c(c1)O[C@@H](CN(C)C)[C@@H](C)CN([C@H](C)CO)S2(=O)=O	2.5
CCC(=O)N1[C@H](CN(C)C(C)=O)[C@H](c2ccc(-c3cccnc3)cc2)[C@@H]1CO	42.6*
COc1ccc(C#Cc2ccc3c(c2)O[C@H](CN(C)C)[C@@H](C)CN([C@@H](C)CO)S3(=O)=O)cc1	-11.4
C[C@@H]1CN([C@H](C)CO)C(=O)c2cc(C#Cc3ccccn3)cnc2O[C@@H]1CN(C)C(=O)CCN1CCCCC1	0.6
C[C@H]1CN([C@@H](C)CO)S(=O)(=O)c2ccc(C#Cc3ccccc3)cc2O[C@H]1CN(C)S(=O)(=O)c1ccccc1F	4.0
CC(C)CC#Cc1ccc2c(c1)O[C@H](CN(C)C(=O)c1ccccc1)[C@@H](C)CN([C@@H](C)CO)S2(=O)=O	-40.0
C[C@@H]1CN([C@H](C)CO)S(=O)(=O)c2ccc(-c3cncnc3)cc2O[C@H]1CN(C)C(=O)Cc1cccnc1	-0.8
COc1nnc(-c2ccc(N3CCOCC3)c(NC(=O)c3ccccc3)c2)c2ccccc12	45.1*
Cc1noc(C)c1NC(=O)N(C)C[C@H]1Oc2ncc(C#CCC(C)C)cc2C(=O)N([C@H](C)CO)C[C@@H]1C	-1.2
COc1ccc(C(NC(C)=O)c2cc(Cl)c3cccnc3c2O)cc1 (stereo not drawn)	71.5*
CC(C)CC#Cc1cnc2c(c1)C(=O)N([C@@H](C)CO)C[C@@H](C)[C@H](CN(C)C(=O)C1CCCCC1)O2	6.2
CCCC#Cc1ccc2c(c1)O[C@H](CN(C)C(=O)c1ccncc1)[C@H](C)CN([C@@H](C)CO)S2(=O)=O	31.5*
C[C@@H]1CN([C@@H](C)CO)C(=O)c2cc(-c3cncnc3)cnc2O[C@H]1CN(C)Cc1ccccc1	-4.2
SMILES	miR122 inh
C[C@@H]1CN([C@@H](C)CO)C(=O)c2cccc(NS(=O)(=O)c3ccccc3)c2O[C@@H]1CN(C)Cc1ccc(C(=O)Nc2ccccc2N)cc1	-180.9
C[C@@H]1CN([C@H](C)CO)S(=O)(=O)c2ccc(C#Cc3ccncc3)cc2O[C@@H]1CN(C)C(=O)C1CCCCC1	18.9
COCC#Cc1ccc2c(c1)O[C@@H](CN(C)Cc1cncnc1)[C@H](C)CN([C@@H](C)CO)S2(=O)=O	-2.3
C[C@H](CO)N1C[C@H](C)[C@@H](CN(C)Cc2cccc(C(=O)O)c2)Oc2ncc(/C=C/c3ccccc3)cc2C1=O	1.4
CCC(=O)N(C)C[C@@H]1Oc2ncc(C#C[C@H](C)O)cc2C(=O)N([C@@H](C)CO)C[C@H]1C	-0.7
C[C@@H]1CN([C@H](C)CO)C(=O)c2cc(-c3ccc(C#N)cc3)cnc2O[C@@H]1CN(C)CC1CCOCC1	3.8
Cc1onc(C(=O)N2CCN(C(c3ccccc3)c3ccccc3)CC2)c1[N+](=O)[O-]	30.5*
C[C@H]1CN([C@@H](C)CO)C(=O)c2cc(-c3cccc(C(=O)N(C)C)c3)cnc2O[C@@H]1CN(C)C(=O)Cc1ccccn1	-3.3
COc1ccc(-c2ccc3c(c2)O[C@H](CN(C)C(=O)c2ccccc2F)[C@@H](C)CN([C@@H](C)CO)S3(=O)=O)cc1	-2.0
CC(C)CC#Cc1cnc2c(c1)C(=O)N([C@@H](C)CO)C[C@@H](C)[C@H](CN(C)C(=O)Nc1cccc(F)c1)O2	-10.5
